Test: COS7 lysate on small-molecule microarray, probe aHis, 635 nm (AID 1123);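 further: z-score combines 667nm fluorescence intensity with signal-to-noise per printed compound spot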
Conditions: COS7 cell lysate, fluorescence, higher = more signal

| Structure (SMILES) | composite z-score |
| --- | --- |
| C=CCC(OC(C)=O)[C@@H]1[C@@H](N(Cc2ccc(-c3ccccc3)cc2)C(=O)Cc2ccc(OC)cc2)c2cc(OCCCO)ccc2N1C(=O)c1ccc2ccccc2n1 (stereo partly drawn) | 0.514 |
| COC(=O)C(CC#Cc1ccc2c(c1)[C@]1(C(=O)N2)[C@H](C(=O)NC[C@H](O)c2ccccc2)[C@H]2C(=O)O[C@H](c3ccccc3)[C@H](c3ccccc3)N2[C@@H]1c1ccc(OCCO)cc1)C(=O)OC | 2.94 |
| COc1ccc(C(O)C2C=CC3C(=O)N(c4ccccc4)C(=O)C3N2Nc2ccc([N+](=O)[O-])cc2)cc1OCc1ccccc1 (stereo not drawn) | 1.53 |
| CC(=O)NCCCC[C@@H]1NC(=O)[C@@H]2C[C@H](C(=O)NCCCCN(C)C)[C@H](c3ccc(O)cc3)N2C1=O | -0.089 |
| CC(C)C(=C=CC[C@H](O)c1cccc(OCCO)c1)C[C@H](O)COCc1ccccc1 | 1.22 |
| CC(C)C(=C=CC[C@@H](O)c1ccccc1OCCO)C[C@@H](O)c1ccccn1 | 0.287 |
| O=C1O[C@@H](c2ccccc2)[C@@H](c2ccccc2)N2[C@@H](c3ccccc3OCCO)[C@]3(C(=O)Nc4ccc(C#CC5(O)CCCCCC5)cc43)[C@@H](C(=O)Nc3nc4ccccc4s3)[C@H]12 | 1 |
| C=CCN1C(=O)[C@]2(O[C@H](CCO)[C@@H]([Si](C)(C)c3ccc(OC)cc3)[C@@H]2C)c2cc(NC(=O)[C@H](C)O)ccc21 | 1.39 |

Test: probe aLAP1 signal on lysate-treated microarray – cell lysate, small-molecule microarray, COS7 lysate, primary screen (AID 1124);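 further: lysate comes from COS7 cells expressing LAP1 and is applied at 0.3 µg/mL; score merges spot fluorescence near 667 nm with signal-to-noise over triplicate slides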
Conditions: probe aLAP1, fluorescence, higher = more signal

| Structure (SMILES) | composite z-score |
| --- | --- |
| CCCN1C(=O)[C@@]2(CCC(=O)OC(C)(C)C)N=C(c3ccc(OCCCO)cc3)O[C@H]2c2ccccc21 | 0.0436 |
| O=C(O)[C@H]1C[C@H]2C(=O)NCC(=O)N2[C@H]1c1ccc(O)cc1 | 0.0741 |
| CC(C)c1ccc(NN2C(C(O)c3ccc(N(C)C)cc3)C=CC3C(=O)N(c4ccccc4)C(=O)C32)cc1 (stereo not drawn) | -0.161 |
| CCC[C@@H]1C=C(C(=O)O)[C@H](c2ccc(C)cc2)N1S(=O)(=O)c1ccc(C)cc1 | 0.738 |
| CC(C)c1ccc(NN2C(C(O)c3c(F)cccc3Cl)C=CC3C(=O)N(c4ccccc4)C(=O)C32)cc1 (stereo not drawn) | 0.584 |
| CC(C)=CCCC(C)=CC(O)C1C=CC2C(=O)N(c3ccccc3)C(=O)C2N1Nc1ccccc1 (stereo not drawn) | 0.78 |
| COCC1=C2[C@@H](CCc3ccccc3)OB(O)C[C@@H]2[C@@H]2C(=O)N(Cc3ccccc3)C(=O)[C@@H]2C1 | -0.0804 |
| COC(=O)[C@@]1(Cc2ccc(OC)cc2)[C@H]2c3cc(C(=O)N4CCCC4)n(CCc4c[nH]c5cc(F)ccc45)c3C[C@H]2CN1C(=O)c1ccccc1 | 0.959 |
| CC(C)N1CC=CC23O[C@@H]4C=CCOC(=O)[C@@H]4[C@H]2C(=O)N(CCO)[C@@H]3C1=O (stereo partly drawn) | -0.252 |
| COC(=O)C(CC#Cc1ccc2c(c1)[C@]1(C(=O)N2)[C@H](c2ccc(OCCO)cc2)N2[C@H](c3ccccc3)[C@H](c3ccccc3)OC(=O)[C@H]2[C@@H]1C(=O)NC[C@H](O)c1ccccc1)C(=O)OC | -0.131 |
| CC(C)NC(=O)[C@@]1(Cc2ccccc2I)c2ccccc2C(=O)N(Cc2ccccc2)[C@H]1c1ccc(CO)cc1 | 0.206 |
| CCOC(=O)C[C@H]1[C@H](OC(=O)Cc2ccc3c(c2)OCO3)[C@@H](NC(=O)c2ccc(-c3ccccc3)cc2)c2cc(OCCCO)ccc2N1C(=O)c1ccccc1 | -0.202 |
| CC(c1ccccc1)C(O)C1C=CC2C(=O)NC(=O)C2N1Nc1ccccn1 (stereo not drawn) | 0.398 |
| COc1ccc(C#Cc2ccc3c(c2)[C@]2(C(=O)N3)[C@H](c3ccc(O)cc3)N3[C@H](c4ccccc4)[C@H](c4ccccc4)OC(=O)[C@H]3[C@@H]2C(=O)NC[C@H](O)c2ccccc2)cc1 | 0.0766 |
| O=C1O[C@H](c2ccccc2)[C@H](c2ccccc2)N2[C@H]1[C@@H](C(=O)O)[C@]1(C(=O)Nc3ccc(C#CC4(O)CCCCCC4)cc31)[C@H]2c1ccc(OCCO)cc1 | 0.78 |
| NCCCCCCNC(=O)[C@H]1C[C@H]2C(=O)NCC(=O)N2[C@H]1c1cccc(OCCO)c1 | 0.295 |
| C=CCOC(=O)[C@H]1[C@@H]2C(=O)O[C@@H](c3ccccc3)[C@@H](c3ccccc3)N2[C@@H](c2ccc(OCCOC(=O)[C@@H]3C[C@@H]4C(=O)NCC(=O)N4[C@@H]3c3ccc(O)cc3)cc2)[C@]12C(=O)Nc1ccccc12 | 0.537 |
| [N-]=[N+]=Nc1ccccc1C[C@]1(C(=O)NCCN2CCOCC2)N=C(c2ccc(OCCCO)cc2)O[C@H]1c1ccccc1 | 0.203 |

| Structure (SMILES) | composite z-score |
| --- | --- |
| CC(C)N1C(=O)C[C@@](C(=O)NCc2ccccc2)(c2ccc([N+](=O)[O-])cc2)[C@H]1c1ccc(CO)cc1 | 0.506 |
| O=C1OCCC/C=C\[C@H]2OC34C=CCN(Cn5nnc6ccccc65)C(=O)[C@H]3N(CCCCCO)C(=O)[C@@H]4C12 (stereo partly drawn) | -0.477 |
| NCCCCCNC(=O)[C@H]1C[C@H]2C(=O)NCC(=O)N2[C@H]1c1cccc(OCCO)c1 | 0.391 |
| CN1C=C(C(=O)OCCS(C)(=O)=O)C(C(=O)OCCS(C)(=O)=O)=CC(CCCO)=CC1C1CC1 (stereo not drawn) | -0.0075 |
| COCCOC(=O)N1C(=O)[C@@]2(c3cc(C#CC4=CCCCC4)ccc31)[C@H](C(=O)NC[C@H](O)c1ccccc1)[C@H]1C(=O)O[C@H](c3ccccc3)[C@H](c3ccccc3)N1[C@@H]2c1ccc(O)cc1 | 0.992 |
| CCCCCCCCCCC(O)C1C=CC2C(=O)N(Cc3ccccc3)C(=O)C2N1n1cnnc1 (stereo not drawn) | 0.687 |
| Cc1ccccc1C(O)C1C=CC2C(=O)N(C)C(=O)C2N1N1CCCCC1 (stereo not drawn) | 0.996 |
| CC(=O)NCCCC[C@@H]1NC(=O)[C@@H]2C[C@H](C(=O)NCCCCCCNC(=O)CS)[C@H](c3ccc(O)cc3)N2C1=O | 0.386 |
| C=CCOC(=O)[C@H]1[C@@H]2C(=O)O[C@@H](c3ccccc3)[C@@H](c3ccccc3)N2[C@@H](c2ccc(OCCOC(=O)[C@@H]3C[C@@H]4C(=O)N5CCC[C@H]5C(=O)N4[C@@H]3c3ccc(O)cc3)cc2)[C@]12C(=O)Nc1ccccc12 | 0.261 |
| C=CCC(OC(C)=O)[C@@H]1[C@@H](N(Cc2ccc(-c3ccccc3)cc2)C(=O)Cc2ccc(OC)cc2)c2cc(OCCCO)ccc2N1C(=O)c1ccc2ccccc2n1 (stereo partly drawn) | 0.123 |
| COC(=O)C(CC#Cc1ccc2c(c1)[C@]1(C(=O)N2)[C@H](C(=O)NC[C@H](O)c2ccccc2)[C@H]2C(=O)O[C@H](c3ccccc3)[C@H](c3ccccc3)N2[C@@H]1c1ccc(OCCO)cc1)C(=O)OC | 0.811 |
| COc1ccc(C(O)C2C=CC3C(=O)N(c4ccccc4)C(=O)C3N2Nc2ccc([N+](=O)[O-])cc2)cc1OCc1ccccc1 (stereo not drawn) | 1.22 |
| CC(=O)NCCCC[C@@H]1NC(=O)[C@@H]2C[C@H](C(=O)NCCCCN(C)C)[C@H](c3ccc(O)cc3)N2C1=O | 0.765 |
| CC(C)C(=C=CC[C@H](O)c1cccc(OCCO)c1)C[C@H](O)COCc1ccccc1 | -0.125 |
| CC(C)C(=C=CC[C@@H](O)c1ccccc1OCCO)C[C@@H](O)c1ccccn1 | -0.0744 |
| O=C1O[C@@H](c2ccccc2)[C@@H](c2ccccc2)N2[C@@H](c3ccccc3OCCO)[C@]3(C(=O)Nc4ccc(C#CC5(O)CCCCCC5)cc43)[C@@H](C(=O)Nc3nc4ccccc4s3)[C@H]12 | 0.246 |
| C=CCN1C(=O)[C@]2(O[C@H](CCO)[C@@H]([Si](C)(C)c3ccc(OC)cc3)[C@@H]2C)c2cc(NC(=O)[C@H](C)O)ccc21 | 0.371 |

Reference: PubChem BioAssay
